Test results as given in PubChem BioAssay (NCATS).
Inconclusive results are not listed. The list shows a part of the results. Activity calls are given as the source filed them. Unless noted, calls come from the whole dose curve; as a rule, active = well fitted curve in the direction sought with a large enough effect; inconclusive = small, poorly fitted or top-dose-only effect, or another doubt; inactive = no such curve, though single readings can be large; an effect the other way counts as inactive or inconclusive.

Legend:
[1] = biological target: Cytochrome P450 2D6 (Homo sapiens) (UniProt P10635); test: qHTS Assay for Inhibitors and Substrates of Cytochrome P450 2D6 (AID 891); settings: recombinant CYP2D6, luciferin-ME EGE luminescence; series mostly up to 57.1 µM; note: potency is the fitted concentration of half-maximal effect; nearly all actives have a fitted effect of over 60% in size
Chain of Cytochrome P450 2D6 (Homo sapiens) (P10635 whole entry, looked up): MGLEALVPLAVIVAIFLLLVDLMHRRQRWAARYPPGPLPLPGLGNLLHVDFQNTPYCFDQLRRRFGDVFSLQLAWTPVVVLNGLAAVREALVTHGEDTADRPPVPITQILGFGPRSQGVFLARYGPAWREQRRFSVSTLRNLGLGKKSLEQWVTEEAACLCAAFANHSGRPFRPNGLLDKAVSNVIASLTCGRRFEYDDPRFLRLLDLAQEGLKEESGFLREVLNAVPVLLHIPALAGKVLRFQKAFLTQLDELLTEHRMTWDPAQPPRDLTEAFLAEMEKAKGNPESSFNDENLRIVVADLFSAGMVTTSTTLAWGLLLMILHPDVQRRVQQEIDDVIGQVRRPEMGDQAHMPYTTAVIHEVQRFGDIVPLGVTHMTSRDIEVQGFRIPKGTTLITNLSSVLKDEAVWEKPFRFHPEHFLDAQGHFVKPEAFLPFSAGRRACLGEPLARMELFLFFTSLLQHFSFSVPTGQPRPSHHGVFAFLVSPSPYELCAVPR
In short: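 Luminescent read-out of luciferin formed by 5 nM human CYP2D6 demethylating 30 uM Luciferin-ME EGE (Km level) over 60 min at room temperature after NADPH regeneration addition. Data normalized to full inhibition by 1.43 uM quinidine.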

[2] = biological target: Guanine nucleotide-binding protein G(i) subunit alpha-1 (Homo sapiens) (UniProt P63096); test: qHTS Assay for Inhibitors of RGS12 GoLoco Motif Activity (Green Fluorophore) (AID 879); settings: Galphai1/FITC-RGS12 GoLoco peptide, fluorescence polarization; series mostly up to 57.1 µM;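 note: negative values mean loss of peptide binding seen as reduced polarization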
Chain of Guanine nucleotide-binding protein G(i) subunit alpha-1 (Homo sapiens) (P63096 whole entry, looked up): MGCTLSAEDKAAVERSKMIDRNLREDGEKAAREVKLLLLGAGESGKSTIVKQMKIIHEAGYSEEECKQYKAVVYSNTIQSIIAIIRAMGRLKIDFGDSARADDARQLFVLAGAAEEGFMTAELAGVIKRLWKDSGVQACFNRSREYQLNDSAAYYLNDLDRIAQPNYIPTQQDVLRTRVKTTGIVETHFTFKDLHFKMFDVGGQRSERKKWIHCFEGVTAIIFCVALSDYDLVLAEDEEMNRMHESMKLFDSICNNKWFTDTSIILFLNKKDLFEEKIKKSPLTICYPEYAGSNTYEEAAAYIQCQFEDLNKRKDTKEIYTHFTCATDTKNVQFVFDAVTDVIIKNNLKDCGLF
In short: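 A drop in FITC polarization marked displacement of the FITC-tagged RGS12 GoLoco peptide (10 nM) from Gαi1 (50 nM). Compounds were incubated 10 min at room temperature in Tris pH 7.5 buffer containing 150 mM NaCl, 0.1 mM GDP and 0.05% NP40; unlabeled peptide titration served as control.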

[3] = qHTS Assay for Identification of Small Molecule Agonists for Thrombopoietin (TPO) Signaling Pathway (AID 917); settings: TPO signaling pathway reporter cells, agonist qHTS; series mostly up to 38.5 µM
In short: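 Human TPO receptor–transfected Ba/F3 cells (murine, IL-3-dependent) in IL-3-deficient medium; compounds plus TPO at EC50, 26 pM final; 24 hrs, 37 C; GpIIb-luciferase luminescence after 10 min RT detection.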

[4] = biological target: Pyruvate kinase PKM (Homo sapiens) (UniProt P14618); test: qHTS Assay for Activators of Human Muscle Pyruvate Kinase (AID 954; active = well fitted curve in the direction sought with a large enough effect, not every such curve was filed as active); settings: purified human muscle pyruvate kinase, luciferase-coupled luminescence, 1 h; series mostly up to 57.5 µM
Chain of Pyruvate kinase PKM (Homo sapiens) (P14618 whole entry, looked up): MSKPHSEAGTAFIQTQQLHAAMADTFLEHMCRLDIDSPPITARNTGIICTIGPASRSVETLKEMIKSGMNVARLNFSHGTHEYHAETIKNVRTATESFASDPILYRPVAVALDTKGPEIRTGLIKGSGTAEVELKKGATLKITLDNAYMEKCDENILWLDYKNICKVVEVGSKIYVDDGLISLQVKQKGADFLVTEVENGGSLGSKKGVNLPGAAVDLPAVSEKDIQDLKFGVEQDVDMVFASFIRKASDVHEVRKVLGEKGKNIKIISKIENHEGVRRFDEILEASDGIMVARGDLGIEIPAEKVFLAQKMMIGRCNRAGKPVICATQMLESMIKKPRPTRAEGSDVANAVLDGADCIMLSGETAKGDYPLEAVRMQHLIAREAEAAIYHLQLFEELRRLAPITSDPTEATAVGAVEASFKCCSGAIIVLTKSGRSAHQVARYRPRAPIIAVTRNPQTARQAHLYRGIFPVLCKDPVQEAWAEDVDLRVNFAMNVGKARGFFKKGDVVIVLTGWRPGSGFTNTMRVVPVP
In short: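 Compound pinned into substrate mix (0.5 mM PEP, 0.1 mM ADP), then 0.1 nM PKM2 added; 1 h, RT. Stop/detection luciferase reagent added, luminescence read. Normalized to no-inhibition and no-enzyme or reference-inhibitor controls.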

[5] = biological target: Alpha-galactosidase (Coffea arabica) (UniProt Q42656); test: Counterscreen for Glucocerebrosidase Inhibitors: qHTS Assay for Coffee Bean alpha-Galactosidase at pH 4.5 (AID 957); settings: purified coffee bean alpha-galactosidase, fluorogenic substrate; series mostly up to 76.9 µM
Chain of Alpha-galactosidase (Coffea arabica) (Q42656 whole entry, looked up): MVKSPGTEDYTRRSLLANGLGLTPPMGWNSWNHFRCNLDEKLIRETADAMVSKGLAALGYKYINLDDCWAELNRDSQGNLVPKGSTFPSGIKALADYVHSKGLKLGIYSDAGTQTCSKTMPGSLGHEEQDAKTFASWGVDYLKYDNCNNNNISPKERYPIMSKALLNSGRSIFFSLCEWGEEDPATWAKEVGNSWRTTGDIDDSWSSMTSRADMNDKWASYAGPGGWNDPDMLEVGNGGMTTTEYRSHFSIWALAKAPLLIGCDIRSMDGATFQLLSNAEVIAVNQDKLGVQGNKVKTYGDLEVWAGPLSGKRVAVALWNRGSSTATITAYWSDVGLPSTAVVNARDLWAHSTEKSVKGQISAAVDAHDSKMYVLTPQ
In short: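 Fluorogenic read-out: 4-methylumbelliferone at Ex 365/Em 440 nm after NaOH/glycine stop (pH 10). Enzyme 2 nM, 4-MU-alpha-galactoside 80 uM, citrate buffer pH 4.5, 20 min RT; normalized to no-enzyme and enzyme controls.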

[6] = biological target: Alpha-galactosidase A (Homo sapiens) (UniProt P06280); test: Counterscreen for Glucocerebrosidase Inhibitors: qHTS Assay for Human alpha-Galactosidase at pH 4.5 (AID 992); settings: purified enzyme, fluorogenic substrate; series mostly up to 76.9 µM
In short: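 Steps: enzyme (2 nM final), then compound across 0.7 nM to 77 uM, then 80 uM fluorogenic galactopyranoside substrate; incubate 20 min at room temperature; quench at pH 10; measure fluorescence at 365/440 nm.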

[7] = biological target: alpha-glucosidase (Oryza sativa, rice) (UniProt Q653V4); test: Counterscreen for Glucocerebrosidase Inhibitors: qHTS Assay for Rice alpha-Glucosidase at pH 5.0 (AID 997); settings: rice alpha-glucosidase enzyme activity; series mostly up to 76.9 µM
In short: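 Endpoint fluorogenic assay at pH 5.0: compounds (0.7 nM to 77 uM) titrated against 4 nM rice enzyme and 400 uM 4-MU-alpha-glucoside for 20 min at room temperature; NaOH/glycine stop, read ex 365/em 440 nm, Hill-fitted AC50.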

[8] = biological target: Alpha-galactosidase (Coffea arabica) (UniProt Q42656); test: Counterscreen for Glucocerebrosidase Inhibitors: qHTS Assay for Coffee Bean alpha-Galactosidase at pH 5.9 (AID 998); settings: coffee bean alpha-galactosidase enzyme assay; series mostly up to 76.9 µM
In short: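 Fluorogenic 4-MU substrate hydrolysis, 80 uM substrate and 2 nM coffee bean alpha-galactosidase, pH 5.9 citrate buffer, 20 min at room temperature, then NaOH/glycine stop. Titration 0.7 nM–77 uM, normalized to no-enzyme and enzyme controls, AC50 via Hill equation.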

[9] = biological target: Lethal(3)malignant brain tumor-like protein 1 (Homo sapiens) (UniProt Q9Y468); test: qHTS Assay for the Inhibitors of L3MBTL1: Hit Validation (AID 540279); settings: L3MBTL1 methyl-lysine binding inhibition, biochemical qHTS; note: potency is the fitted concentration of half-maximal effect; nearly all actives have a fitted effect of over 70% in size
Chain of Lethal(3)malignant brain tumor-like protein 1 (Homo sapiens) (Q9Y468 whole entry, looked up): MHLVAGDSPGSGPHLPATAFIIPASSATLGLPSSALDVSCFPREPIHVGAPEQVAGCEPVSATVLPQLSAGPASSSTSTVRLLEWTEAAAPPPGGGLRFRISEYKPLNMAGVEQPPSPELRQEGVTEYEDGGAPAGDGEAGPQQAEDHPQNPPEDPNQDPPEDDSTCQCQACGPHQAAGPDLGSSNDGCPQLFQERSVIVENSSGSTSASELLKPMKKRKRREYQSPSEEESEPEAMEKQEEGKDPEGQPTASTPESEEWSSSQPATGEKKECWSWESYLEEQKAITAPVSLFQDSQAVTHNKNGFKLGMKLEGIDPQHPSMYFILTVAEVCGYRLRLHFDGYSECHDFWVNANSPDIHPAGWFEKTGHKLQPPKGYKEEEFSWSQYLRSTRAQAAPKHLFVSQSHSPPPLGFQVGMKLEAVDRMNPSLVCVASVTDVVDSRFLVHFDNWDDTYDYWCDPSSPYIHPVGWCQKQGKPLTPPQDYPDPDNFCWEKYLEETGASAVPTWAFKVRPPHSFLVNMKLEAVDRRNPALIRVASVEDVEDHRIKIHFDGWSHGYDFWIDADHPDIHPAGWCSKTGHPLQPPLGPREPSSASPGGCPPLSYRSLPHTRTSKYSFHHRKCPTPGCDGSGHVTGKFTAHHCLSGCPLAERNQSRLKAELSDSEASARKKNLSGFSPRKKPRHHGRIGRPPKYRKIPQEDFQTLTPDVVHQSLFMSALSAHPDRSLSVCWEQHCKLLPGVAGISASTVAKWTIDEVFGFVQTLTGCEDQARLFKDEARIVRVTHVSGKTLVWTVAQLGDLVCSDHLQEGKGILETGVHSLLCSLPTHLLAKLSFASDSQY
In short: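 AlphaScreen displacement: 50 nM L3MBTL1 bound to 75 nM biotin-H3K9me1 peptide for 30 min, compound added for 30 min at room temperature, then beads at 10 ug/mL final for 30 min in the dark. Cefsulodin titration served as intraplate control.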

[10] = biological target: DNA polymerase kappa (Homo sapiens) (UniProt Q9UBT6); test: qHTS for Inhibitors of Polymerase Kappa: Confirmatory Assay for Cherry-picked Compounds (AID 720501); settings: purified Pol-kappa, fluorescent strand-displacement substrate; note: potency is the fitted concentration of half-maximal effect
Chain of DNA polymerase kappa (Homo sapiens) (Q9UBT6 whole entry, looked up): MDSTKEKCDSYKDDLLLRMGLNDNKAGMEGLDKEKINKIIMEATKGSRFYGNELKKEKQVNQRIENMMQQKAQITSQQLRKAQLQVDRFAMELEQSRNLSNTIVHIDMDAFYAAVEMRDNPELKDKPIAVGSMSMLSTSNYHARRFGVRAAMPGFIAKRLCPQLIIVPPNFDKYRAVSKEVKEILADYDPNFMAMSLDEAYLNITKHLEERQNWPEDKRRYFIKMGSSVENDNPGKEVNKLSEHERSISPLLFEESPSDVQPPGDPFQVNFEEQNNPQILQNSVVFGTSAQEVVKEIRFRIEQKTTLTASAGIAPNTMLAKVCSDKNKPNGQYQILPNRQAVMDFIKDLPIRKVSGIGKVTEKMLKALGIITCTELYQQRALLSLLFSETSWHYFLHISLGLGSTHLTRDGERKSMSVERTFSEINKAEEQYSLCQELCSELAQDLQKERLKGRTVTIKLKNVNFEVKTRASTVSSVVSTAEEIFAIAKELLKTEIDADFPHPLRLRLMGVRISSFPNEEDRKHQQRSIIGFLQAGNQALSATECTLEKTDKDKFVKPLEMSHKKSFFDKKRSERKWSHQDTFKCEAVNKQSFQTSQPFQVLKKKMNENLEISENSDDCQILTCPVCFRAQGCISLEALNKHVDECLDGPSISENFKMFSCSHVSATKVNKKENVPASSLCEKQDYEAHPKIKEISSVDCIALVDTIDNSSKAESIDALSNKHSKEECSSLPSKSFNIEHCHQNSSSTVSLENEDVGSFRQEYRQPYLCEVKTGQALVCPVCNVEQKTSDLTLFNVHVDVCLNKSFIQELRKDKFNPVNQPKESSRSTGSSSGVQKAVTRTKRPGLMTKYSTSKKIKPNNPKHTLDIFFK
In short: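 Strand-displacement fluorescence read-out: TAMRA reporter released from a BHQ-2-quenched template, measured at 525/598 nm over a 10 min kinetic window. Substrate was 50 nM final; enzyme was 10 nM Pol-kappa, preincubated 15 min at room temperature with compound.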

[11] = biological target: DNA polymerase eta (Homo sapiens) (UniProt Q9Y253); test: qHTS for Inhibitors of Polymerase Eta: Confirmatory Assay for Cherry-picked Compounds (AID 720502); settings: Pol eta primer extension, TAMRA/BHQ fluorescence, 10 min; note: potency is the fitted concentration of half-maximal effect
Chain of DNA polymerase eta (Homo sapiens) (Q9Y253 whole entry, looked up): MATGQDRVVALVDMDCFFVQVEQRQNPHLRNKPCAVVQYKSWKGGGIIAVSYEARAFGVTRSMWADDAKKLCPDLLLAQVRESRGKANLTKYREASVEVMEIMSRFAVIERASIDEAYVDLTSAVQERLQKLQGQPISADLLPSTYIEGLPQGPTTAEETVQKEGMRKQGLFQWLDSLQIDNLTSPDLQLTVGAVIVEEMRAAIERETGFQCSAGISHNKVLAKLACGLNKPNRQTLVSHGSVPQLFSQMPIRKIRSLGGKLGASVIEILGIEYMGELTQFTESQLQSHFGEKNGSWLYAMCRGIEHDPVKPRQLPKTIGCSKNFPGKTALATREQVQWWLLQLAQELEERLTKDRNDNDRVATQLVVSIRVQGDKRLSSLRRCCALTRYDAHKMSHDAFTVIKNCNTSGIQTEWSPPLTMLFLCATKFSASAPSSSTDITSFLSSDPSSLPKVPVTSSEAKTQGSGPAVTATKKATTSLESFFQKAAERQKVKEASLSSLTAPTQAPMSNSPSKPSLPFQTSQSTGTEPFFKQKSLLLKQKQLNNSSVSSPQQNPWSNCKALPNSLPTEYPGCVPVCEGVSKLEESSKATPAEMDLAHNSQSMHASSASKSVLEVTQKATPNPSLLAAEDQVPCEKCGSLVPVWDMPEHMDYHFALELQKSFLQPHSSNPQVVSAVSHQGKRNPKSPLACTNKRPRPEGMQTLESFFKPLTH
In short: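 Strand-displacement fluorescence (525 nm excitation, 598 nm emission) was read kinetically at 0 and 10 min after adding 50 nM final TAMRA-reporter/BHQ-2-template substrate. Beforehand, 10 nM Pol eta had been exposed to compound for 15 min at room temperature.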

[12] = Cell Viability - LYMP2-025 (AID 976); settings: LYMP2-025 lymphoblastoid cell viability; series mostly up to 92.2 µM; note: potency is the fitted concentration of half-maximal effect
In short: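 CellTiter-Glo luminescence (cellular ATP) after 24 h compound exposure at 37 C; LYMP2-025 human lymphoblastoid cells, 2500/well, complete medium. Tetraoctylammonium bromide positive control. AC50 by Hill equation fit of qHTS concentration-response.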

[13] = MultiTox-Fluor Cytotoxicity Assay - LYMP1-001 - Live Cells (AID 947); settings: LYMP1-001 lymphoblastoid cells, live-cell protease fluorescence viability; series mostly up to 92.2 µM; note: potency is the fitted concentration of half-maximal effect
[14] = MultiTox-Fluor Cytotoxicity Assay - LYMP1-003 - Live Cells (AID 962); settings: LYMP1-003 lymphoblastoid cells, MultiTox-Fluor live-cell protease fluorescence; series mostly up to 92.2 µM;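 note: potency is the fitted concentration of half-maximal effect; cells exposed to compound for 16 hours at 37 °C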
In short: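 Readout: live-cell fluorescence (Ex/Em=405/510) from GF-AFC cleavage after 60 min MultiTox-Fluor reagent at room temperature. Lymphoblastoid LYMP1-003 cells, 16 hr compound treatment, 37 C. Concentration-response fitted to standard Hill equation for AC50.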

[15] = Cell Viability - LYMP1-003 - Assay at 24 hr (AID 963); settings: LYMP1-003 lymphoblastoid cell viability; series mostly up to 92.2 µM; note: potency is the fitted concentration of half-maximal effect
In short: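 CellTiter-Glo luminescence (intracellular ATP) read after 24 hr, 37 C compound exposure of 2500 LYMP1-003 human lymphoblastoid cells/well in complete medium; qHTS concentration series; AC50 via standard Hill equation.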

[16] = Cell Viability - LYMP1-003 - Assay at 40 hr (AID 964); settings: LYMP1-003 lymphoblastoid viability; series mostly up to 92.2 µM; note: potency is the fitted concentration of half-maximal effect; nearly all actives have a fitted effect of over 60% in size
In short: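 LYMP1-003 lymphoblastoid cells, 2500/well; 5 hr preincubation, 40 hr compound exposure, 37 C; CellTiter-Glo 30 min RT; luminescence; Hill-fit AC50. Positive control tetraoctylammonium bromide.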

[17] = Cell Viability - LYMP2-005 (AID 967); settings: LYMP2-005 lymphoblastoid cell viability; series mostly up to 92.2 µM; note: potency is the fitted concentration of half-maximal effect
In short: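 Luciferase-based ATP quantitation served as the viability measure in human lymphoblastoid LYMP2-005 cells exposed to test compounds for 24 h at 37 C in complete culture medium. Potency (AC50) was obtained by fitting concentration-response curves with the Hill equation.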

[18] = Cell Viability - LYMP1-002 - Assay at 24 hr (AID 993); settings: LYMP1-002 lymphoblastoid cells viability; series mostly up to 92.2 µM; note: potency is the fitted concentration of half-maximal effect
In short: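 CellTiter-Glo luminescence (intracellular ATP) after 24 h compound exposure, 37 C, in LYMP1-002 human lymphoblastoid cells; decreased ATP taken as cytotoxicity. AC50 from standard Hill fit of concentration-response curves.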

[19] = Cell Viability - LYMP1-002 - Assay at 40 hr (AID 994); settings: LYMP1-002 lymphoblastoid cell viability; series mostly up to 92.2 µM; note: potency is the fitted concentration of half-maximal effect; nearly all actives have a fitted effect of over 60% in size
In short: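 qHTS cytotoxicity; 2500 cells/well, 5 hr 37 C settle, compound 40 hr 37 C. CellTiter-Glo, 30 min RT, luminescence (ATP). Concentration-response, Hill fit → AC50. Pos. ctrl tetraoctylammonium bromide.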

[20] = biological target: Nuclear receptor ROR-gamma (Homo sapiens) (UniProt P51449); test: qHTS assay for small molecule antagonists of the retinoid-related orphan receptor gamma (ROR-gamma) signaling pathway (AID 651802); settings: ROR-gamma antagonist cell reporter assay; series mostly up to 92.2 µM; note: potency is the fitted concentration of half-maximal effect; nearly all actives have a fitted effect of over 60% in size
Chain of Nuclear receptor ROR-gamma (Homo sapiens) (P51449 whole entry, looked up): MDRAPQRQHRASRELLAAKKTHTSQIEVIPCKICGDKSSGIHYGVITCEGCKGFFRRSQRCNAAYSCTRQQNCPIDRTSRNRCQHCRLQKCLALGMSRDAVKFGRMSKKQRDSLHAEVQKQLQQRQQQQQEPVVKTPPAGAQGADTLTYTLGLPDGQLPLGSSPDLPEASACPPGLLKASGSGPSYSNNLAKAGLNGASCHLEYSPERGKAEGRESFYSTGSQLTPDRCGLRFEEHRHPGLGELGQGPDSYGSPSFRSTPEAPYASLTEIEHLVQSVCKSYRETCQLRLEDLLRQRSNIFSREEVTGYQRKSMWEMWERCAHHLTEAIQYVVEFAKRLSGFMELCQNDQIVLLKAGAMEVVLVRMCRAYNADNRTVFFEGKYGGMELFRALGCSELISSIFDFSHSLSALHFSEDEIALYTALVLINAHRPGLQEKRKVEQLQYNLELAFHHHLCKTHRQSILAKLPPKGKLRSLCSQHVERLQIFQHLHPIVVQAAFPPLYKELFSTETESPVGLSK
In short: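 Luciferase read-out: ONE-Glo luminescence after 30 min at room temperature, following 16hr doxycycline induction at 37C, 5% CO2 of CHO cells with TET-inducible ROR and RORE-LUC reporter; decreased luminescence = reduced reporter activity.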

Measured: Potency

C=CCO[C@@H](Cn1ccnc1)c1ccc(Cl)cc1Cl
active: [1] 5.01 µM

C[C@@H]1O[C@@H](O[C@H]2C[C@@H](O)[C@]3(CO)[C@@H]4[C@@H](O)C[C@]5(C)[C@H](C6=CC(=O)OC6)CC[C@@]5(O)[C@H]4CC[C@@]3(O)C2)[C@H](O)[C@H](O)[C@@H]1O
inactive: [2] | [3] | [4] | [5] | [6] | [7] | [8]

Cc1cc(/C=C2/C(=O)NC(=O)N(Cc3ccco3)C2=O)c(C)n1-c1ccc(C(=O)O)cc1
active: [9] 9.47 µM | [10] 18.9 µM | [11] 60.1 µM

c1cc(OCC2CO2)cc(OCC2CO2)c1 (centres undefined)
active: [12] 50.1 µM

C=CC(=O)OCC(CO)(COC(=O)C=C)COC(=O)C=C
active: [13] 6.31 µM | [14] 3.98 µM | [15] 6.31 µM | [16] 3.98 µM | [17] 2.51 µM | [18] 3.98 µM | [19] 5.01 µM | [20] 4.22 µM

O=Nc1ccc(Nc2ccccc2)cc1
active: [13] 7.94 µM | [14] 6.31 µM | [15] 10 µM | [16] 7.94 µM | [17] 10 µM | [12] 10 µM | [18] 7.94 µM | [19] 12.6 µM | [20] 7.5 µM
